# Reference: PubChem BioAssay AID709 (SRMLSC, 2007)
# Hit rate of the full screen: of about 65,000 compounds, about 3,600 (5.5%) were called active.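 How the source made its calls: active means at 10 µM, mean starting fluorescence two-fold or more over control wells; inactive means the rest.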 Only a selection was taken, and actives are over-represented in it overall.
# Assay: intrinsic fluorescence of library compounds, ex339/em460 – biochemical, MLSMR library, data from DPM-DC assay, artefact control, profiling panel (AID 709);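 further: signal is the first read of a kinetic run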
# Conditions: compound autofluorescence, ex339/em460 nm, NADH buffer; at 10 µM; stronger effect = higher value; 1 = no-compound wells, NADH background
row,Structure (SMILES),fluorescence fold increase
1,CC1=C(C(=O)Nc2ccc(Cl)cc2)C(c2ccco2)NC(=O)N1 (stereo not given),1.1 (inactive)
2,O=C(O)Cc1ccc(NC(=O)C2CCCCC2C(=O)O)cc1 (stereo not given),1.09 (inactive)
3,COc1ccc2oc(C)c(NC(C)=O)c2c1,1.06 (inactive)
4,CN1CCc2c(sc3c2c(NCc2ccco2)nc2nnnn23)C1,2.08 (active)
5,CCOc1ccc(NC(=O)CCS(=O)(=O)c2cccc3nsnc23)cc1,1.08 (inactive)
6,O=C(NC1CCCCC1)c1ccc2c(=O)n(CC3CCCO3)c(=O)[nH]c2c1 (stereo not given),2.11 (active)
7,CCCCc1nccn1CCn1ccnc1CCCC,1.03 (inactive)
8,Cc1ccc(-n2ncc3c(N4CCN(c5ccc(F)cc5)CC4)ncnc32)c(C)c1,1 (inactive)
9,CCOc1ccc(Nc2oc(Cc3ccccc3)nc2C#N)cc1,1.13 (inactive)
10,Cc1ccc(-n2nc3cc(Cl)c(NC(=O)c4ccco4)cc3n2)cc1,1.84 (inactive)
11,CCCC(=O)N=c1sc2cccc(F)c2n1C,1.09 (inactive)
12,CCOC(=O)/C=c1\s/c(=C\c2ccccc2OC)c(=O)n1CC(=O)N1CCOCC1,1.14 (inactive)
13,CNC(=O)NCCN1CCCC1=O,1.05 (inactive)
14,COc1cccc(N2CCN(C3CC(=O)N(c4ccc(Cl)cc4)C3=O)CC2)c1 (stereo not given),1.12 (inactive)
15,CCn1c(SCC(=O)NCc2ccco2)nnc1-c1ccc(N)cc1,1.1 (inactive)
16,CCc1ccccc1NC(=O)c1cccs1,1.09 (inactive)
17,COc1cccc(NC(=O)C(C)Oc2ccccc2)c1 (stereo not given),1.11 (inactive)
18,CCc1c(C)sc(NC(=O)c2ccc(Br)o2)c1C(=O)OC,2.8 (active)
19,CCc1nnc(NC(=O)c2c(O)c3c([nH]c2=O)CCCC3)s1,1.12 (inactive)
20,CCOC(=O)c1c(C)n(C)c2ccc(OC)c(NC(=O)CN3CCC4(CC3)OCCO4)c12,1.04 (inactive)
21,COC(=O)C1=C(C)N(C)C(C)=C(C(=O)OC)C1c1cccc(Br)c1,1.12 (inactive)
22,Cc1cc(C)n2nc(C(=O)Oc3ccc4c(c3)OCO4)nc2n1,1.15 (inactive)
23,CC1(C)Cc2c(C#N)c(SCc3nc4ccccc4[nH]3)nc(N3CCOCC3)c2CO1,1.39 (inactive)
24,Cc1cc(C)c2c(n1)nn1c(-n3ccnc3)cc(C)nc21,3.27 (active)
25,O=C(O)C1CCN1C1CCCCC1 (stereo not given),0.88 (inactive)

row,Structure (SMILES),fluorescence fold increase
1,Cc1c(C(=O)OCc2cc(=O)n3cc(Br)ccc3n2)oc2ccccc12,1.07 (inactive)
2,COc1cc(C2C(C#N)=C(N)Oc3n[nH]c(-c4ccccn4)c32)cc(OC)c1OC (stereo not given),1.09 (inactive)
3,CCOC(=O)Cc1c(C)nc2c(C#N)c(C)nn2c1C,3.62 (active)
4,Cc1ccc2c(CSc3nncs3)cc(=O)oc2c1,1.02 (inactive)
5,Cc1ccc2cc(C#N)c(SCC(=O)NCC3CCCO3)nc2c1C (stereo not given),1.14 (inactive)
6,Cc1ccccc1N1C(=O)C2ON(c3ccccc3)C(c3ccncc3)C2C1=O (stereo not given),1.04 (inactive)
7,COc1ccc(OCc2ccc(-c3nc4ccccc4c(=O)n3N)o2)cc1,1.1 (inactive)
8,Cc1ccc(Oc2nc3ccccc3n3c(C)nnc23)cc1,1.08 (inactive)
9,COc1ccc(-c2nnc(SCC(=O)c3cccs3)o2)c(OC)c1,1.12 (inactive)
10,CCN(CC)S(=O)(=O)c1cccc(C(=O)Nc2cc(C)nn2-c2nc(C)cc(C)n2)c1,1.03 (inactive)
11,CN(C(=O)c1ccno1)c1nnc(-c2cccnc2)s1,1.68 (inactive)
12,O=C1CCCN1CCCNc1ncnc2c1[nH]c1ccccc12,2.27 (active)
13,CCCC(=O)N1c2ccccc2NC2=C(C(=O)CCC2)C1c1ccc(F)cc1 (stereo not given),1.08 (inactive)
14,Cc1ccc2oc(=O)c3cnn(CC(=O)N4CCCCCC4)c3c2c1,1.04 (inactive)
15,COc1ccc(OC)c(CN2C(=O)CCC2(C)C(=O)NC2CCCCCC2)c1 (stereo not given),1.09 (inactive)
16,C=CCSc1nc2c(c(=O)[nH]1)C(C(C)C)C(C#N)=C(N)O2 (stereo not given),1.06 (inactive)
17,COc1ccc(-n2c(C)cc(C(=O)CSc3nnc(-c4cccs4)o3)c2C)cc1,1.07 (inactive)
18,CCOc1ccc(CNC(=O)C2CCC(=O)N2C2CCCC2)cc1OC (stereo not given),1.07 (inactive)
19,CC(C)C(C(=O)NC1CCCCC1)N(CC1CCCO1)C(=O)CNS(=O)(=O)c1ccc(F)cc1 (stereo not given),1.11 (inactive)
20,Cc1noc(C)c1CSc1nnc2ccc3ccccc3n12,1.17 (inactive)
21,COc1ccccc1N1CCN(C(=O)c2cn(-c3ccccc3)nc2-c2cccnc2)CC1,1.12 (inactive)
22,Cc1ccc(-n2nc3c(c2NC(=O)CCC2CCCCC2)CS(=O)C3)cc1 (stereo not given),1.14 (inactive)
23,Cc1cc(C)c2c(n1)nn1c(N3CCN(c4cccc(Cl)c4)CC3)cc(C)nc21,2.17 (active)
24,Nc1ncc(-c2cc3ccccc3oc2=O)s1,1.43 (inactive)
25,COc1ccccc1NC(=O)CN1CCN(S(=O)(=O)c2ccc(Br)cc2)CC1,1 (inactive)

row,Structure (SMILES),fluorescence fold increase
1,CCOC(=O)c1ccc(COC(=O)c2cc(=O)[nH]c3ccccc23)o1,2.1 (active)
2,CCCCNc1nc2ccccc2nc1NS(=O)(=O)c1cccs1,1.35 (inactive)
3,CN(C)Cc1c(O)ccc2occ(C(O)c3ccccc3)c12 (stereo not given),1.03 (inactive)
4,COc1ccc(CCNC(=O)CSc2nnc(-c3cccc(F)c3)o2)cc1OC,1.07 (inactive)
5,COc1ccc(N2C(=O)c3cccc4cccc(c34)C2=O)nn1,1.57 (inactive)
6,FC(F)(F)c1cc(-c2ccco2)nc(N2CCOCC2)n1,1.11 (inactive)
7,CC(C)c1nc(N2CCOCC2)c(C#N)c2c1COC(C)(C)C2,2.28 (active)
8,O=C(CSC1=Nc2ccccc2C2=NC(c3ccccc3)C(=O)N12)NCC1CCCO1 (stereo not given),2.12 (active)
9,O=C(Nc1nccs1)C1CCCN1S(=O)(=O)c1cccc2cccnc12 (stereo not given),1 (inactive)
10,Cc1ccc(S(=O)(=O)N2CCC(C(=O)N[C@@H](C)C(=O)NCCc3ccccc3)CC2)cc1,1.11 (inactive)
11,CCOC(=O)C1CCN(C(=O)c2oc3ccc(S(=O)(=O)N4CCCCCC4)cc3c2C)CC1,1.08 (inactive)
12,CC1(C)CN=C(N2CCN(c3ncnc4sc5c(c34)CCCC5)CC2)S1,1.03 (inactive)
13,CC(=O)Nc1ccc(-c2cn3cccnc3n2)cc1,5.32 (active)
14,CCOc1cc(C2C(C(=O)OC)=CN(C3CCCC3)C=C2C(=O)OC)cc(Br)c1O,2.88 (active)
15,CCOC(=O)c1sc2nc(CSCC(=O)OCc3ccc(C(=O)OC)o3)[nH]c(=O)c2c1C,1.46 (inactive)
16,COC(=O)c1c(NC(=O)CSc2nncs2)sc2c1CCCCC2,1.1 (inactive)
17,c1ccc(-n2ncc3c(N4CCCC4)ncnc32)cc1,1.04 (inactive)
18,C=CCNc1nnc(SCC(=O)N2CCCCC2)c2ccccc12,2.26 (active)
19,COc1ccc(-c2noc(-c3cccc(OC)c3OC)n2)cc1OC,1.12 (inactive)
20,COCCCn1c(CCC(=O)O)ccc1-c1ccc(F)cc1,3.84 (active)
21,CC(=O)c1cccc(NC(=O)c2ccncc2)c1,1.03 (inactive)
22,COc1ccc2c3c(c(=O)oc2c1OCC(=O)C(C)(C)C)CCCC3,2.12 (active)
23,CCn1nc(C(=O)OCC(=O)N2c3ccccc3CC2C)c2ccccc2c1=O (stereo not given),1.05 (inactive)
24,Cn1c(Cc2csc(N)n2)nnc1SC/C=C/c1ccccc1,1.1 (inactive)
25,COc1ccc(-c2[nH]nc3c2C(c2ccncc2)C(C#N)=C(N)O3)cc1 (stereo not given),1.04 (inactive)

row,Structure (SMILES),fluorescence fold increase
1,O=S(=O)(c1cccc(S(=O)(=O)N2CCC(n3nnc4ccccc43)CC2)c1)N1CCCCC1,1.05 (inactive)
2,COC(=O)c1cn(C)c2ccc(S(=O)(=O)N3CC(C)CC(C)C3)cc2c1=O (stereo not given),0.95 (inactive)
3,Cc1cc(C)c2cc(CN(Cc3cccs3)Cc3nnnn3CC3CCCO3)c(=O)[nH]c2c1 (stereo not given),1.16 (inactive)
4,CCCOc1ccc2c3c(c(=O)oc2c1OCCC)CCC3,2.13 (active)
5,Cc1ccc2cccc(S(=O)(=O)N3CCN(c4ccccc4F)CC3)c2n1,1.14 (inactive)
6,COc1ccc(CCN(Cc2cc3cccc(C)c3[nH]c2=O)C(=O)N2CCCC2)cc1OC,1.08 (inactive)
7,O=C(NCc1cccs1)c1ccc2c(c1)ncn2C1CCCC1,1.03 (inactive)
8,Cc1ccc2c(c1)N(C(=O)CCC(=O)N1CCc3ccccc3C1)CCO2,1.17 (inactive)
9,C=C(C)Cn1c(SCC(=O)NCc2ccco2)nc2sc3c(c2c1=O)CCC3,1.09 (inactive)
10,COc1c(O)cccc1-c1nnn(CCC(=O)OCC(=O)c2ccccc2)n1,1.07 (inactive)
11,N#Cc1c(N)n(CCOC(=O)c2ccc(Cl)cc2)c2nc3ccccc3nc12,2.28 (active)
12,Cc1ccc(C(=O)CS(C)(=O)=O)cc1,1.35 (inactive)
13,CCOC(=O)c1cc2n(c1N)-c1ccccc1C2=O,1.16 (inactive)
14,Cc1ccc(-c2c3c(=O)n(C)c(=O)n(C)c3cn2-n2cnnc2)cc1,1.07 (inactive)
15,Cc1ccc(S(=O)(=O)NCCN2CCOCC2)cc1C,1.15 (inactive)
16,CC(C)OCCCNc1ncnc2c1[nH]c1ccc(F)cc12,3.76 (active)
17,CCCCC(=O)Nc1ccc2c(c1)OCCO2,1.08 (inactive)
18,CCC(=O)Nc1nc(OC)cc(OC)n1,1.16 (inactive)
19,O=S(=O)(O)c1nc2ccccc2n1Cc1ccc(Cl)cc1,1.22 (inactive)
20,COc1ccc(NC(=O)c2ccc(OC)cc2)cc1,1.13 (inactive)
21,COC(=O)c1ccccc1NC(=O)c1ccccc1NS(C)(=O)=O,1.13 (inactive)
22,COCCCNC(=O)CSc1nc2ccc(N3CCOCC3)cc2c(=O)n1CCc1ccccc1,2.61 (active)
23,CCOC(=O)c1cc2cc(-c3c(C(=O)OCC)oc4cc(O)cc(O)c4c3=O)ccc2o1,1.11 (inactive)
24,CC1CN(C(=O)c2ccc3c(c2)OCO3)OC(c2ccccc2)O1 (stereo not given),1.07 (inactive)
25,O=C(COc1ccc2c3c(c(=O)oc2c1)CCC3)NC1CCCCC1,2.13 (active)
